# In article PMC4336329 (PLoS ONE, 2015):
# In all, about 310,000 compounds went through this assay and about 14,000 (4.5%) showed an effect of 50% or more. The effect is printed as a negative number. The sample as a whole holds a higher share of strong results than the screen did.
# Molecular target: human ether-à-go-go-related gene (hERG) potassium channel (human, UniProt Q12809)
# Test: primary screen, population patch clamp on CHO cells stably expressing hERG; higher = less effect of the substance
# 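Also: peak tail current of the secondary pulse compared with the same well before compound.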
# Sequence of human ether-à-go-go-related gene (hERG) potassium channel (Q12809 whole entry, looked up): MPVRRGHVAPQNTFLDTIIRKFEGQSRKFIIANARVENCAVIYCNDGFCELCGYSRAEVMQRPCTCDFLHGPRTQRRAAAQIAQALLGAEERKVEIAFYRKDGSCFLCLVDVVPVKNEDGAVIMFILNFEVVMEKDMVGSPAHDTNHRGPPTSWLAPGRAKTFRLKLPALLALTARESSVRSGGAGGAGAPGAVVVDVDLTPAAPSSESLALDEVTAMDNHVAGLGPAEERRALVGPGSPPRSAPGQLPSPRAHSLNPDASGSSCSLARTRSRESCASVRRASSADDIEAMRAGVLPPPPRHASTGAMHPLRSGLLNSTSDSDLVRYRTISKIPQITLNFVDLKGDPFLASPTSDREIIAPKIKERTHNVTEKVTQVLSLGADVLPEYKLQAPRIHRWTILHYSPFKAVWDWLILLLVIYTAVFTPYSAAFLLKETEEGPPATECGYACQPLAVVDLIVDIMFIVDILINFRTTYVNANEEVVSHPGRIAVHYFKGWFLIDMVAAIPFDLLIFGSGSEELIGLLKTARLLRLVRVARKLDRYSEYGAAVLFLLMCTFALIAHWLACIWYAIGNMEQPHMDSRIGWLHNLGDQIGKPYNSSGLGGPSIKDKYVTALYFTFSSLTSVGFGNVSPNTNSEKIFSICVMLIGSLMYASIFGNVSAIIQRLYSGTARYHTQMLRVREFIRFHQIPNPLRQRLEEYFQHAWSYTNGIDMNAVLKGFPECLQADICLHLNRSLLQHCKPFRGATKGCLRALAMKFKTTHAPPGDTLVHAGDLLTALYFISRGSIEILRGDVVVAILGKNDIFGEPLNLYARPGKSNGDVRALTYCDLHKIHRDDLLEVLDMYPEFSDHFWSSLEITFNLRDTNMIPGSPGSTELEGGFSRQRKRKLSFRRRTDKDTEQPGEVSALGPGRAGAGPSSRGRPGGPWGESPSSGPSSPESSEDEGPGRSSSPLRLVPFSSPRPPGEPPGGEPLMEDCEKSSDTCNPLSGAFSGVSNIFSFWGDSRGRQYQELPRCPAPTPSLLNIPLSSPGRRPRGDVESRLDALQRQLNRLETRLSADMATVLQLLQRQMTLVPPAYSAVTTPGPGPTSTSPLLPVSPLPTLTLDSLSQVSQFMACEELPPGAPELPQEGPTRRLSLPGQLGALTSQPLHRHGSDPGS
row,Compound,"hERG current change (%, negative = inhibition) at 10uM [%]"
1,CN1CCN(C(=O)c2ccccc2NC(=O)c2ccc(C(C)(C)C)cc2)CC1,-9.21
2,Cc1cc(Nc2ccccc2Cl)c2ccccc2n1,-64.2
3,O=C(O)c1ccc(NC(=S)NC(=O)C(c2ccccc2)c2ccccc2)cc1,-6.52
4,COc1ccc2[nH]c3c(=O)n(CCCCC(=O)NCCC(C)C)c(=S)[nH]c3c2c1,16.3
5,Cc1ccc(OCc2cc(C(=O)NC(C)Cc3cccnc3)no2)cc1C (centres unmarked),-91
6,COc1ccc(/C=N/N=C/c2c[nH]c(=O)c(C#N)c2Nc2ccccc2)cc1,5.81
7,CCc1ccc(CN(C)C(=O)c2cc(S(=O)(=O)N3CCOCC3)ccc2N2CCCC2)cc1,-50.1
8,Cc1ccccc1C(=O)NC1CC2CCCC(C1)N2Cc1ccc(Cl)cc1 (centres unmarked),-71
9,CCOc1ccc(NC(=S)N2CCC(N(C)CCN3CCOCC3)CC2)cc1,-15.9
10,Cc1cc([N+](=O)[O-])ccc1NC(=O)c1sc2ncn(CC(=O)N3CCOCC3)c(=O)c2c1C,-0.176
11,O=S(=O)(O)c1ccc(N=NNc2ccc(Br)cc2)cc1,30.7
12,CCCN(C(=O)c1c(-c2ccccc2)noc1C)c1c(N)n(Cc2ccccc2)c(=O)[nH]c1=O,1.43
13,O=C(NCCN1CCOCC1)c1ccc2c(c1)ncn2C1CCCC1,-6.39
14,O=C(NC1CCCc2ccccc21)C1CCN(S(=O)(=O)N2CCCCCC2)CC1 (centres unmarked),-12.8
15,CC(C)(C)Nc1nc(NCc2cccnc2)nc(N2CCOCC2)n1,4.02
16,COc1ccc(N2C(=O)CC(N3CCN(c4ccccc4)CC3)C2=O)cc1 (centres unmarked),8.93
17,Brc1ccc2c(c1)OCCOCCOc1cc(Br)ccc1OCCOCCOCCO2,-4.86
18,CC1=NN(C(=O)c2ccc(Cn3cc([N+](=O)[O-])cn3)cc2)C(O)(C(F)(F)F)C1 (centres unmarked),-21.1
19,Cc1nnc(NC(=O)c2ccc(-c3ccc([N+](=O)[O-])cc3)o2)s1,-11.7
20,CN(CCc1ccccn1)Cc1ccc(Cl)cc1,-53.7
21,COc1ccc(-n2cc(-c3ccc(Br)cc3)[nH]c2=S)cc1,18
22,CCSc1ccccc1C(=O)N1CCN(c2ccc([N+](=O)[O-])cc2)CC1,-79.4

row,Compound,"hERG current change (%, negative = inhibition) at 10uM [%]"
1,CC(C)CN(C(=O)COC(=O)c1ccc2c(c1)OCCO2)c1c(N)n(Cc2ccccc2)c(=O)[nH]c1=O,5.66
2,CN1CCc2c(n(CC(O)CN(CCO)CCO)c3ccccc23)C1=O.Cl (centres unmarked),6.94
3,CCOc1ccc(S(=O)(=O)N2CCN(C(=O)c3ccncc3)CC2)cc1,4.67
4,COc1ccc(Nc2nc(N)nc(CSC(=S)N3CCCCC3)n2)cc1,0.179
5,Cc1ccc(NC(=O)Nc2cc(Cl)ccc2C2COC(=O)C2=N)cc1 (centres unmarked),27.9
6,Fc1ccc(OCCCCCCN2CCCC2)cc1,-9.37
7,CCN(CC)CCn1c2c(c(SCC(=O)Nc3nc(C)cs3)nc1=O)CCCC2,-70.1
8,CCCn1c(N2CCN(CC(=O)NCc3cccs3)CC2)nc2ccccc21,-74.7
9,NNC(=O)c1ccc(COCC(F)(F)C(F)F)cc1,14.5
10,COc1ccc(CNC(=O)Cn2nc(Cc3cccnc3)c3ccccc3c2=O)cc1,-43.3
11,Cn1c(=O)c2c(SCC(=O)NCc3ccco3)nc(CC(C)(C)C)nc2n(C)c1=O,-57.4
12,COc1ccc(CC(=O)Nc2sc3c(c2C#N)CC(C)(C)NC3(C)C)cc1OC,-3.63
13,C=CCn1c(CSCc2ccccc2)nnc1SCC(=O)N1CCN(c2ccccc2)CC1,-23.6
14,Cc1c(Cl)cccc1NC(=O)CN1CCC(C(O)(c2ccccc2)c2ccccc2)CC1,-12.3
15,CCOc1ccc(-n2cnnn2)cc1S(=O)(=O)N1CCCCC1,-10.1
16,CCc1ccc(NC(=O)C2CCC(CNC(=O)[C@@H]3Cc4ccccc4CN3)CC2)cc1 (some centres unmarked),4.23
17,CCC(CC)CN1C(N(C)C)=NC[C@@H]1CC(C)C,-4.65
18,O=C(C1CCCN(c2ncnc3c2nc2n3CCCCC2)C1)N1CCN(c2ccc(Cl)cc2)CC1 (centres unmarked),-54.8
19,O=C(COC(=O)CCc1ccc(S(=O)(=O)N2CCOCC2)cc1)Nc1cccc(Cl)c1,-30.3
20,Cc1cc(C)c(CN2CCCC(CNC(=O)c3ccc(F)cc3)C2)c(-n2cccn2)c1 (centres unmarked),-75.6
21,C(=C\c1ccccc1)/CN1CCN(c2ncnc3c2oc2ccccc23)CC1,-53.7
22,CC(C)Cc1ccc(C(C)C(=O)OCC(=O)c2c[nH]c3ccccc23)cc1 (centres unmarked),3.98

row,Compound,"hERG current change (%, negative = inhibition) at 10uM [%]"
1,CN1Cc2cccc3c2C(Cc2ccccc2S3)C1.O=C(O)/C=C\C(=O)O (centres unmarked),-36.6
2,COCCN(C(=O)COC(=O)c1cnc(C)cn1)c1c(N)n(Cc2ccccc2)c(=O)[nH]c1=O,-4.85
3,CN1CCN(CC(=O)Nc2ccccc2Sc2ccccc2)CC1.O=C(O)C(=O)O,-65.3
4,CCOC(=O)c1cccc(NC(=O)CSc2nnc(-c3cccnc3)n2CC)c1,-37.5
5,COc1ccc(Nc2nnc(SCc3cc(=O)n4ccsc4n3)s2)cc1,-68.9
6,O=C(Nc1nccs1)c1ccccn1,-3.04
7,CC(C)Sc1nsc2nc(=O)c(/C=C3\C=Nc4ccccc43)c(N)n12,11.7
8,N#CC1=C(N)Oc2cc(N)ccc2C1c1ccc(F)cc1F (centres unmarked),-22.9
9,O=C(c1ccco1)N1CCN(Cc2cc(=O)c(OCc3ccccc3Cl)co2)CC1,-56.2
10,N#Cc1ccc(-c2ccccc2)nc1Sc1ccc(F)cc1,13.2
11,O=c1cc(-c2ccccc2)oc2ccc(O)cc12,-9.74
12,O=C(Cc1ccc(Cl)cc1)Nc1ccc(CN2CCCCC2)cc1,-64.9
13,CN1C(C(=O)NCc2ccco2)CC2Cn3c(nc4ccccc43)C21 (centres unmarked),10.3
14,CN1C(=O)Cc2cc(S(=O)(=O)N3CCN(c4ccc(Cl)cc4)CC3)ccc21,-2.2
15,COC(=O)C1=C(C)N(Cc2ccccc2)C(=NCCc2ccccn2)N[C@H]1c1cccc(F)c1,-60.4
16,Cc1nc(-c2ccc(NC(=O)c3ccc(Br)o3)cc2)cs1,4.44
17,CN(C)c1ccc(/C=N/NC(=O)c2sccc2-n2cccc2)cc1,12.2
18,Cc1ccc(S(=O)(=O)N/N=C\c2cn(CC(N)=O)c3ccccc23)cc1C,5.21
19,CCOC(=O)C1CCN(C(=O)c2ccc3c(c2)OCO3)CC1,-5.29
20,CCOC(=O)Cn1c(COc2ccccc2OC)[n+](C)c2ccccc21,7.4
21,Cl.c1ccc2c3c([nH]c2c1)C1(CCCCC1)NCC3,2.11
22,Cc1ccc(CN=C(N)Nc2nc(C)cc(C)n2)cc1.Cl,-76.1

row,Compound,"hERG current change (%, negative = inhibition) at 10uM [%]"
1,Cc1ccc2nc(Nc3ncc4c(n3)CC(C)(C)CC4=O)nc(C)c2c1,15.3
2,COc1ccc(-c2cc(-c3n[nH]c(=S)n3-c3ccccc3Cl)[nH]n2)cc1,13.5
3,CC(C)CCNC(=O)C(c1ccco1)N(Cc1ccc(F)cc1)C(=O)c1snc(C(N)=O)c1N (centres unmarked),-22.4
4,Cn1ccnc1SCCNC(=O)C1CCC(=O)N(Cc2ccc(Cl)cc2)C1 (centres unmarked),-3.3
5,Cc1cc(/C=N/NC(=O)c2nn(C)cc2Cl)c(C)n1-c1cccc(Br)c1,8.09
6,O=C(Nc1ccc(CN2CCOCC2)cc1)c1ccc(-c2cccc([N+](=O)[O-])c2)o1,-48.3
7,COC(=O)c1cccc(NC(=O)c2ccco2)c1,4.02
8,Cc1cccc(NC(=O)/C(=C\c2ccco2)NC(=O)c2ccccc2)c1,-22.4
9,COC(CNC(=O)c1ccc2c3c(onc13)-c1ccccc1C2=O)OC,-1.15
10,CCN1CCN(C(=S)c2ccc(O)cc2)CC1,11
11,C=CCNC(=O)C1CC(=O)N(c2ccc(OCC(=O)Nc3ccc(OC)cc3)cc2)C1 (centres unmarked),-3.5
12,COc1cc(/C=C(\C#N)C(=O)NCc2cccs2)ccc1O,-0.725
13,CS(=O)(=O)Nc1ccc(S(=O)(=O)N2CCCC2)cc1,8.49
14,Cc1ccc(N2C(=O)CSC2c2cccnc2)cc1F (centres unmarked),5.77
15,CCOc1ccc2nc(N3CCC(C(=O)N4CCN(C5CCCCC5)CC4)CC3)sc2c1,-46.1
16,CCC(C)[C@H](NC(=O)NCc1ccccc1Cl)C(=O)OC (some centres unmarked),12
17,O=c1c2cccc3c2c(nn1CN1CCOCC1)-c1ccccc1-3,-11.5
18,O=C(O)c1ccc(-n2nncc2-c2ccccc2)cc1,8.58
19,COc1cc2c(cc1OC)CN(C(=O)/C=C/c1ccc(F)cc1)CC2,-22.2
20,Cc1oc(-c2cccc(Cl)c2)nc1CN1CCC(C(=O)NCc2cccnc2)CC1,-60.9
